{
  "source": "PubChem BioAssay AID720650",
  "about": "(Broad Institute, 2013)",
  "note": "Calls of active or inactive are those of the source. The rule behind the calls is not given here.",
  "data": [
    {"experiment": "Biochemical counterscreen for C difficile toxins, absence of UDPG, inhibitor dose response (AID 720650)", "conditions": "series mostly up to 19.5 µM", "values": [
      {"smiles": "O=C1NN=C2CCCCCCC12", "note": "(stereo not drawn)", "AC50": "inactive"},
      {"smiles": "O=C(Nc1ccncc1)c1ccc(-c2ccccc2)cc1", "AC50": "inactive"},
      {"smiles": "CC(=O)Nc1cnc(-c2ccccc2O)cn1", "AC50": "15.3 µM (active)"},
      {"smiles": "O=C1Cc2cc(S(=O)(=O)NCc3ccccc3Cl)cc3c2N1CCC3", "AC50": "inactive"},
      {"smiles": "O=C(NNc1ccc(-c2csnn2)cc1)c1cc(Cl)cc(Cl)c1", "AC50": "< 0.16 µM (active)"},
      {"smiles": "CCOC(=O)c1c(C)[nH]c(C)c1C(=O)COC(=O)/C=C/c1ccco1", "AC50": "> 39 µM (inactive)"},
      {"smiles": "c1ccc(Cc2nnc3n2N=C(c2ccccc2)CS3)cc1", "AC50": "inactive"},
      {"smiles": "CN(c1ccc(O)cc1)c1nc(-c2cccnc2)cs1", "AC50": "inactive"},
      {"smiles": "CCCCCCCN1C(N(C)C)=NC[C@@H]1Cc1ccccc1", "AC50": "inactive"},
      {"smiles": "S=c1nc(-c2cccc(Cl)c2)[nH][nH]1", "AC50": "3.82 µM (active)"},
      {"smiles": "CCN(CC)CCNC(=O)C1CCN(S(=O)(=O)c2c(C)noc2/C=C/c2ccccc2F)CC1", "AC50": "inactive"},
      {"smiles": "CCN1CC(CNCc2cn(-c3ccc(OC)cc3)nc2-c2ccccc2Cl)CC1=O", "note": "(stereo not drawn)", "AC50": "inactive"},
      {"smiles": "COc1ccc(/C=C2/C(=O)C(C)(C(C)C)CCC2C)cc1", "note": "(stereo not drawn)", "AC50": "inactive"},
      {"smiles": "CCOc1ccccc1/C=C/c1onc(C)c1S(=O)(=O)N1CCC(C(=O)N(CC)CC)CC1", "AC50": "inactive"},
      {"smiles": "O=C(CNC(=O)c1ccccc1Br)N/N=C/c1ccc(O)cc1", "AC50": "15.7 µM (active)"},
      {"smiles": "Cc1cccc(-n2c(=O)c3ccccc3n3c(=S)[nH]nc23)c1C", "AC50": "inactive"},
      {"smiles": "O=C(C[C@@H]1CC[C@H]2[C@@H](COC[C@@H](O)CN2Cc2ccc(Oc3ccccc3)cc2)O1)Nc1nccs1", "AC50": "inactive"},
      {"smiles": "COCC(=O)N1CC[C@@H]2[C@H]1c1cc(-c3ccc(OC)cc3)ccc1N(C)[C@H]2CO", "AC50": "10.2 µM (active)"}
    ]}
  ]
}
